For eight compounds, growth results are on record in PubChem BioAssay (NCI).

Structures are written as SMILES. About 83,000 compounds went through this panel and 20% of them were active in at least one assay; those are over-represented in the sample as a whole.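 48-hour exposure, single concentration, 96-well plates; percent growth endpoint where 0 means no net growth. Active: below 10.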 Unmarked numbers belong to inactive results. The source made the active and inactive calls.

Among the test systems are SK-MEL-2 melanoma; EKVX NSCLC; SN12C renal; UO-31 renal; TK-10 renal; ACHN renal; CAKI-1 renal; A498 renal; CCRF-CEM leukemia; MOLT-4 leukemia; SR leukemia; RPMI-8226 leukemia; OVCAR-5 ovarian; OVCAR-4 ovarian; SK-OV-3 ovarian; IGROV1 ovarian; OVCAR-3 ovarian; HS 578T breast; NCI/ADR-RES ovarian; OVCAR-8 ovarian.
Common to all, as to experiment: NCI-60 one-dose screen, 48 h (100 = growth as untreated, 0 = no growth, -100 = all killed)
Details in all cases: 10 µM unless noted

With `COc1cc2nc3sc(C(=O)Nc4ccc(C(=O)OC(C)C)cc4)c(C(=O)Nc4ccc(Cl)cc4C)n3c(=O)c2cc1OC`, the growth in the experiment with SK-MEL-2 melanoma is 110%; with EKVX NSCLC, 77.2%; with SN12C renal it was 102%; in the experiment on UO-31 renal, -5.58% (active); with TK-10 renal, 6.58% (active); with ACHN renal, 97%. Moreover, the growth was 42.7% in the experiment with CAKI-1 renal; 56.7% in the experiment on A498 renal; 23.6% in the experiment on CCRF-CEM leukemia; 52.8% with MOLT-4 leukemia; 19.5% in the experiment on SR leukemia; 52.7% in the experiment on RPMI-8226 leukemia. Further, the growth in the experiment on OVCAR-5 ovarian was 70%; in the experiment on OVCAR-4 ovarian, 69.5%; in the experiment on SK-OV-3 ovarian it was 91.4%; in the experiment with IGROV1 ovarian it was 17%; with OVCAR-3 ovarian, 77.2%; with HS 578T breast, 58.9%. Also, the growth in the experiment with NCI/ADR-RES ovarian was 62.3%.

With `NC(N)=NS(=O)(=O)c1ccc(NC2=C(I)C(=O)c3ncccc3C2=O)cc1`, the growth with SK-MEL-2 melanoma is 106%; in the experiment on EKVX NSCLC, 105%; with SN12C renal, 101%; in the experiment with UO-31 renal, 75.1%; with TK-10 renal, 118%; in the experiment with ACHN renal it was 93.2%. The growth in the experiment on CAKI-1 renal is 90.4%; in the experiment on A498 renal, 97.2%; in the experiment with CCRF-CEM leukemia it was 107%; in the experiment with MOLT-4 leukemia, 103%; in the experiment on SR leukemia, 104%; with RPMI-8226 leukemia it was 104%. Besides, the growth in the experiment with OVCAR-8 ovarian is 97.2%; in the experiment with OVCAR-5 ovarian, 112%; in the experiment with SK-OV-3 ovarian, 87.8%; in the experiment on IGROV1 ovarian it was 97.5%; in the experiment on OVCAR-3 ovarian, 95.3%; with HS 578T breast it was 103%. Besides, in the experiment on NCI/ADR-RES ovarian, the growth is 94.1%.

For the compound `COc1ccc(Nc2ncccc2/C=C/C(=O)c2cc(OC)c(OC)c(OC)c2)cc1`, the growth with SK-MEL-2 melanoma was -37.6% (active); with EKVX NSCLC, 60.8%; in the experiment on SN12C renal, -18.1% (active); with UO-31 renal it was -79.6% (active); in the experiment with TK-10 renal it was -14.6% (active); with ACHN renal, -83.4% (active). For the same compound, the growth was -23.6% (active) in the experiment with CAKI-1 renal; 64.6% in the experiment on A498 renal; -10.4% (active) in the experiment with CCRF-CEM leukemia; -11.7% (active) in the experiment with MOLT-4 leukemia; -25.3% (active) in the experiment with RPMI-8226 leukemia; -33.8% (active) with OVCAR-8 ovarian. Also, the growth is -15.4% (active) in the experiment with OVCAR-5 ovarian; 29% with OVCAR-4 ovarian; 64.6% in the experiment with SK-OV-3 ovarian; -2.98% (active) in the experiment on IGROV1 ovarian; -88.2% (active) in the experiment on OVCAR-3 ovarian; 37.8% in the experiment with HS 578T breast. Moreover, the growth in the experiment with NCI/ADR-RES ovarian is 14%.

`NS(=O)(=O)c1ccc(-c2cc(-c3nnc(SCC(=O)Nc4ccc(C(=O)/C=C/c5ccc(Cl)cc5)cc4)n3-c3ccccc3)c3ccccc3n2)cc1`: the growth with SK-MEL-2 melanoma was 105%; in the experiment with EKVX NSCLC it was 96.2%; in the experiment on SN12C renal, 94.9%; in the experiment with UO-31 renal it was 84%; in the experiment on TK-10 renal it was 96.4%; with ACHN renal, 106%. Besides, the growth in the experiment on CAKI-1 renal was 77.1%; with A498 renal it was 49.9%; in the experiment on CCRF-CEM leukemia, 90.3%; with MOLT-4 leukemia, 68.5%; in the experiment on SR leukemia it was 71.3%; with OVCAR-8 ovarian it was 89.9%. Besides, the growth is 93.1% in the experiment with OVCAR-5 ovarian; 105% with OVCAR-4 ovarian; 103% in the experiment on SK-OV-3 ovarian; 99.2% in the experiment with IGROV1 ovarian; 101% with OVCAR-3 ovarian; 84.3% in the experiment on HS 578T breast. Also, in the experiment on NCI/ADR-RES ovarian, the growth was 103%.

On to `COc1ccc2c(c1)c(-c1nc(-c3c[nH]c4ncccc34)cs1)cn2CCCN1CCOCC1`, for which the growth was 11.4% with SK-MEL-2 melanoma; 57.8% in the experiment on EKVX NSCLC; 52.7% in the experiment on SN12C renal; 11.9% in the experiment with UO-31 renal; 51.5% in the experiment with TK-10 renal; 14.5% in the experiment with ACHN renal. In addition, the growth was 28.8% with CAKI-1 renal; 27.8% in the experiment on A498 renal; 13.1% in the experiment on CCRF-CEM leukemia; -1.04% (active) in the experiment with MOLT-4 leukemia; 6.64% (active) with SR leukemia; 25.3% with OVCAR-8 ovarian. Also, the growth in the experiment with OVCAR-5 ovarian is 68.1%; in the experiment on OVCAR-4 ovarian, 41.5%; in the experiment with SK-OV-3 ovarian, 51.8%; with IGROV1 ovarian, 22.9%; in the experiment on OVCAR-3 ovarian it was 44%; with HS 578T breast, 2.12% (active). In the experiment with NCI/ADR-RES ovarian, the growth was 43.4%.

Consider `O=C(Cc1ccc(NC(=O)c2cccc(Cl)c2)cc1)NCc1ccccc1`, for which the growth is 46.8% with SK-MEL-2 melanoma; 72.8% in the experiment on EKVX NSCLC; 58.1% with SN12C renal; 59.9% in the experiment on UO-31 renal; 64.3% in the experiment with TK-10 renal; 65% in the experiment with ACHN renal. Moreover, the growth with CAKI-1 renal was 52%; in the experiment on A498 renal, 42.2%; in the experiment with CCRF-CEM leukemia, 22.7%; in the experiment with MOLT-4 leukemia, 39.7%; in the experiment on SR leukemia, 11.3%; in the experiment with OVCAR-8 ovarian, 67.1%. For the same compound, the growth in the experiment with OVCAR-5 ovarian was 73.2%; in the experiment with OVCAR-4 ovarian it was 82.8%; with SK-OV-3 ovarian, 57.6%; in the experiment on IGROV1 ovarian, 49.4%; with OVCAR-3 ovarian it was 16.7%; in the experiment on HS 578T breast, 32.9%. For the same compound, the growth in the experiment on NCI/ADR-RES ovarian is 50.5%.

As to `COc1ccc(/C=C/C(c2cc(OC)c(OC)c(OC)c2)n2cncn2)cc1` (stereo unspecified), the growth in the experiment with SK-MEL-2 melanoma is 12.9%; in the experiment on EKVX NSCLC, 66%; in the experiment on SN12C renal it was 62%; in the experiment on UO-31 renal, 64.4%; in the experiment on TK-10 renal it was 48.5%; with ACHN renal, 57.5%. Besides, the growth in the experiment with CAKI-1 renal is 51.6%; in the experiment on A498 renal, 36.4%; with CCRF-CEM leukemia it was 35.1%; in the experiment with MOLT-4 leukemia, 39.4%; with SR leukemia it was 18.9%; with OVCAR-8 ovarian, 52.2%. Further, the growth in the experiment on OVCAR-5 ovarian was 90.2%; in the experiment on SK-OV-3 ovarian, 35.5%; in the experiment with IGROV1 ovarian, 64.6%; with OVCAR-3 ovarian, 9.06% (active); in the experiment on HS 578T breast, 51.2%; with NCI/ADR-RES ovarian, 36.3%.

As for `COc1cc2c(cc1OCCCCN1CCN(C(=S)SCCC(C#N)(c3ccccc3)c3ccccc3)CC1)N=C[C@@H]1CCCN1C2=O`, the growth in the experiment on SK-MEL-2 melanoma is -95.1% (active); with EKVX NSCLC it was -94.8% (active); in the experiment on SN12C renal, -57.4% (active); with UO-31 renal it was 10.8%; with TK-10 renal, -79.6% (active); with ACHN renal, -68.8% (active). Further, the growth was -64.7% (active) in the experiment on CAKI-1 renal; -95% (active) in the experiment on A498 renal; -20.2% (active) with CCRF-CEM leukemia; -13.2% (active) in the experiment with MOLT-4 leukemia; -44.1% (active) with SR leukemia; 15.9% with OVCAR-8 ovarian. For the same compound, the growth in the experiment on OVCAR-5 ovarian is -17.1% (active); in the experiment with OVCAR-4 ovarian, -11.8% (active); in the experiment with SK-OV-3 ovarian, -7.37% (active); with IGROV1 ovarian, -76.6% (active); in the experiment with OVCAR-3 ovarian it was -85.9% (active); in the experiment on HS 578T breast, -11.7% (active). For the same compound, the growth in the experiment with NCI/ADR-RES ovarian is 13.9%.
